Several values for one entry are separate records, joined by “and”; a condition that tells them apart may be missing. Identical values can stand only once. Inconclusive results are not listed. Activity calls are given as the source filed them. Unless noted, the call rests on the fitted dose curve; in most records, active means well fitted curve in the direction sought with a large enough effect in the repeat runs; inconclusive means weak or mixed curves; inactive means no such curve, though single readings can be large; an effect the other way counts as inactive or inconclusive.
What was measured:
[1] = target: Aryl hydrocarbon receptor (Homo sapiens) (UniProt P35869); assay: qHTS assay to identify small molecule that activate the aryl hydrocarbon receptor (AhR) signaling pathway (AID 743085); further: nearly all actives have a fitted effect of over 15% in size; further: potency means the concentration at half of the fitted maximal effect;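 on activation: HG2L7.5c1 human HepG2 liver cells with stably integrated DRE-driven firefly reporter; series mostly up to about 70 µM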
Chain of Aryl hydrocarbon receptor (Homo sapiens) (P35869 whole entry, looked up): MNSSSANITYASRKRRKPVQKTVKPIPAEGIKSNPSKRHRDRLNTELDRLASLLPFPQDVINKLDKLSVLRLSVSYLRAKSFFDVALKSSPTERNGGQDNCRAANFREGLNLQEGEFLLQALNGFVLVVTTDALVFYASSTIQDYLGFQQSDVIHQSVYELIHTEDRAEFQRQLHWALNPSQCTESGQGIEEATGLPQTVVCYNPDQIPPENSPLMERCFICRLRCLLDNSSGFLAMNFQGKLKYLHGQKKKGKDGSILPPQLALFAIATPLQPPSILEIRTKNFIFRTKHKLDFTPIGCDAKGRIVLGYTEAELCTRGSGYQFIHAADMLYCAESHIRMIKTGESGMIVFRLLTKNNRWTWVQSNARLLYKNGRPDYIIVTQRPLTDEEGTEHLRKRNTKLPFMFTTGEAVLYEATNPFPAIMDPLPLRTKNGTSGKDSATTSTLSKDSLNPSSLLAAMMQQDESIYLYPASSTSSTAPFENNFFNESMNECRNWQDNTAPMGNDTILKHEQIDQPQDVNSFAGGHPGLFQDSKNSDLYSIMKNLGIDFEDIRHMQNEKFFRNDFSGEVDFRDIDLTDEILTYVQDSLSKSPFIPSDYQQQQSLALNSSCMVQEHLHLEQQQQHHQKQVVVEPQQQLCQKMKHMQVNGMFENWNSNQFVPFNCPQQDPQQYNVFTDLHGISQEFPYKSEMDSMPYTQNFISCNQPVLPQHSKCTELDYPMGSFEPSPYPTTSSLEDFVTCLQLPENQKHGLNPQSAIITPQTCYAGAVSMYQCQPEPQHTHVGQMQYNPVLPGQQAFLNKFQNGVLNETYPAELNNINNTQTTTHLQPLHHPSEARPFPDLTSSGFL
In short: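 Steps: seed HepG2-AhR-luc cells; allow 5 h at 37C; pin-transfer test compound or vehicle; incubate 24 h at 37C; add viability dye (30 min, 37C) and read fluorescence; add luciferase substrate (30 min, RT) and read luminescence.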

[2] = qHTS assay to identify small molecule that activate the aryl hydrocarbon receptor (AhR) signaling pathway - cell viability counter screen (AID 743086); further: nearly all actives have a fitted effect of over 45% in size; further: potency means the concentration at half of the fitted maximal effect
In short: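 HepG2-AhR-luc (HG2L7.5c1) cells, 4000/well, treated 24 h at 37 C with compound; viability measured as CellTiter-Fluor fluorescence after 30 min in the same wells as the luciferase read.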

[3] = target: Peroxisome proliferator-activated receptor gamma (Homo sapiens) (UniProt P37231); assay: qHTS assay to identify small molecule agonists of the peroxisome proliferator-activated receptor gamma (PPARg) signaling pathway (AID 743094; active means well fitted activation curve with a large enough effect in the signal ratio in the repeat runs, not every such curve was filed as active; the % refers to the signal ratio)
Chain of Peroxisome proliferator-activated receptor gamma (Homo sapiens) (P37231 whole entry, looked up): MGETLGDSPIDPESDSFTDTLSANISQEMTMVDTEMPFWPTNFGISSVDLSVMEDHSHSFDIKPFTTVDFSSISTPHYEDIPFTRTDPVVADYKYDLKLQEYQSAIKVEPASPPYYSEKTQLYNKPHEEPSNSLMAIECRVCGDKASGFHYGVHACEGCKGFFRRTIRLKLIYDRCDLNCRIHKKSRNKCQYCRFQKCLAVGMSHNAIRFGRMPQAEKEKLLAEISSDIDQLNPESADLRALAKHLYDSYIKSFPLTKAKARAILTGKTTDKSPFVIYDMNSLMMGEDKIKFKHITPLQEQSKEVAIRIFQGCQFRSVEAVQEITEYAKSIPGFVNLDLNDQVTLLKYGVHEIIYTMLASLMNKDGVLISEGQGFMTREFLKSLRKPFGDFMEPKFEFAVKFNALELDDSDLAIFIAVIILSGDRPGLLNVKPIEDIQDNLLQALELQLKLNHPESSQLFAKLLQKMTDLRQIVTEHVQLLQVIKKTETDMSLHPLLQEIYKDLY
In short: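 Cell-based bla reporter, HEK293H background, PPARg-driven UAS. Pre-incubation 5 h, 37C, 5% CO2. Compound 17 h, 37C. Substrate 1 h RT; fluorescence.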

[4] = qHTS assay for small molecule agonists of the antioxidant response element (ARE) signaling pathway - cell viability counter screen (AID 743203; calls by dose curve; further: nearly all actives have a fitted effect of over 55% in size; further: potency means the concentration at half of the fitted maximal effect)
In short: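 Measured in the same wells as the beta-lactamase ARE reporter, this read-out is CellTiter-Glo luminescence from HepG2 ARE-bla cells given compounds for 16 hrs.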

[5] = qHTS assay for small molecule activators of the heat shock response signaling pathway - cell viability counter screen (AID 743209); further: nearly all actives have a fitted effect of over 50% in size; further: potency means the concentration at half of the fitted maximal effect
In short: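 Same-well multiplex: after 2.5 h room-temperature incubation with LiveBLAzer B/G substrate and fluorescence reading, CellTiter-Glo reagent was added to HSE-bla HeLa cells that had received compound for 5 h at 37 C; luminescence read after 30 min.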

[6] = qHTS assay for small molecule activators of the heat shock response signaling pathway (AID 743210; active means well fitted activation curve with a large enough effect in the signal ratio in the repeat runs, with a control signal flat, not every such curve was filed as active; the % refers to the signal ratio;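 further: HeLa cells with beta-lactamase reporter driven by heat shock elements; series mostly up to about 63 µM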)
In short: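 Beta-lactamase reporter read-out: FRET substrate fluorescence after 2.5 h at RT, following 5 h compound treatment at 37 C of HeLa cells carrying HSE-driven bla reporter; quantitative HTS format.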

[7] = qHTS assay to identify small molecule agonists of the peroxisome proliferator-activated receptor delta (PPARd) signaling pathway - cell viability counter screen (AID 743211); further: nearly all actives have a fitted effect of over 55% in size; further: potency means the concentration at half of the fitted maximal effect
In short: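 Viability of GeneBLAzer PPARd UAS-bla HEK293H cells was assessed after 17 h compound incubation at 37C, using CellTiter-Glo reagent added after the reporter read and luminescence recorded 30 min later.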

[8] = qHTS assay to identify small molecule agonists of the farnesoid-X-receptor (FXR) signaling pathway - cell viability counter screen (AID 743218); further: nearly all actives have a fitted effect of over 45% in size; further: potency means the concentration at half of the fitted maximal effect
In short: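 Readout: CellTiter-Glo luminescence, 30 min RT, multiplexed after the FXR-bla FRET reading. HEK 293T FXR-UAS-bla cells received compound 5 h post-plating and were incubated 16 h at 37 C.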

[9] = qHTS assay to identify small molecule antagonists of the farnesoid-X-receptor (FXR) signaling pathway - cell viability counter screen (AID 743221; active means well fitted cell-killing curve with a large enough effect in the repeat runs, not every such curve was filed as active; further: nearly all actives have a fitted effect of over 50% in size; further: potency means the concentration at half of the fitted maximal effect)
In short: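 Quantitative HTS of the Tox21 10K library run in parallel with the beta-lactamase reporter read. HEK 293T cells carrying a UAS-driven bla reporter got compound and 50 uM CDCA (final) for 16 h; ATP-based luminescence followed.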

[10] = qHTS assay to identify small molecule antagonists of the peroxisome proliferator-activated receptor gamma (PPARg) signaling pathway - cell viability counter screen (AID 743194); further: nearly all actives have a fitted effect of over 55% in size; further: potency means the concentration at half of the fitted maximal effect
In short: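 Cytotoxicity counter screen in PPARg-bla HEK293H cells, same wells as reporter assay. Compounds plus 50 nM rosiglitazone (final) for 17 h at 37 C, then viability read by CellTiter-Glo luminescence.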

[11] = qHTS assay to identify small molecule antagonists of the peroxisome proliferator-activated receptor delta (PPARd) signaling pathway - cell viability counter screen (AID 743213); further: nearly all actives have a fitted effect of over 50% in size; further: potency means the concentration at half of the fitted maximal effect
In short: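 HEK293H PPARd UAS-bla cells, 5 h pre-incubation, compound + L165041 300 nM final, 17 h 37 C; B/G FRET substrate 2 h RT; then CellTiter-Glo 30 min RT, luminescence.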

[12] = target: Bile acid receptor (Homo sapiens) (UniProt Q96RI1); assay: qHTS assay to identify small molecule antagonists of the farnesoid-X-receptor (FXR) signaling pathway (AID 743217; active means well fitted inhibition curve with a large enough effect in the signal ratio in the repeat runs, not every such curve was filed as active; the % refers to the signal ratio)
Chain of Bile acid receptor (Homo sapiens) (Q96RI1 whole entry, looked up): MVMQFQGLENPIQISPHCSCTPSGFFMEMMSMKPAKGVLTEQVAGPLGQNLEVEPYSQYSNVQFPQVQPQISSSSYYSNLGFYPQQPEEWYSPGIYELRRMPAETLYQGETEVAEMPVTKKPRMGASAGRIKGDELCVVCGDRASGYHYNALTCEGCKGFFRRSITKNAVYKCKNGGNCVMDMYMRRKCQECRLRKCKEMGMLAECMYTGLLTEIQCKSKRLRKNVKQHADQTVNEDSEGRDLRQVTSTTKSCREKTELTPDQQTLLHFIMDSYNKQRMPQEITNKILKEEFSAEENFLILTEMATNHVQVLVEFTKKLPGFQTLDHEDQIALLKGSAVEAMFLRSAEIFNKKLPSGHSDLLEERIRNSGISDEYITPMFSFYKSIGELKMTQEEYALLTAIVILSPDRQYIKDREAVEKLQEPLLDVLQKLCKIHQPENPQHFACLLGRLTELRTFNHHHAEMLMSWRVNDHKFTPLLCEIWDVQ
In short: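 FRET fluorescence after 2 h room-temperature LiveBLAzer loading gives the readout. Prior step: FXR-bla HEK 293T cells, seeded and incubated 5 h, received test compounds plus 50 uM final CDCA for 16 h at 37 °C.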

[13] = target: Bile acid receptor (Homo sapiens) (UniProt Q96RI1); assay: qHTS assay to identify small molecule agonists of the farnesoid-X-receptor (FXR) signaling pathway (AID 743220; active means well fitted activation curve with a large enough effect in the signal ratio in the repeat runs, not every such curve was filed as active; the % refers to the signal ratio)
In short: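 FXR-UAS-bla HEK 293T cells carrying a UAS-driven beta-lactamase reporter were plated for 5 h at 37C/5% CO2, then exposed to DMSO-dissolved Tox21 10K compounds for 16 h at 37C. A LiveBLAzer B/G FRET substrate was loaded for 2 h at room temperature before fluorescence reading.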

[14] = target: Vitamin D3 receptor (Homo sapiens) (UniProt P11473); assay: qHTS assay to identify small molecule agonists of the vitamin D receptor (VDR) signaling pathway (AID 743222; calls by dose curve)
Chain of Vitamin D3 receptor (Homo sapiens) (P11473 whole entry, looked up): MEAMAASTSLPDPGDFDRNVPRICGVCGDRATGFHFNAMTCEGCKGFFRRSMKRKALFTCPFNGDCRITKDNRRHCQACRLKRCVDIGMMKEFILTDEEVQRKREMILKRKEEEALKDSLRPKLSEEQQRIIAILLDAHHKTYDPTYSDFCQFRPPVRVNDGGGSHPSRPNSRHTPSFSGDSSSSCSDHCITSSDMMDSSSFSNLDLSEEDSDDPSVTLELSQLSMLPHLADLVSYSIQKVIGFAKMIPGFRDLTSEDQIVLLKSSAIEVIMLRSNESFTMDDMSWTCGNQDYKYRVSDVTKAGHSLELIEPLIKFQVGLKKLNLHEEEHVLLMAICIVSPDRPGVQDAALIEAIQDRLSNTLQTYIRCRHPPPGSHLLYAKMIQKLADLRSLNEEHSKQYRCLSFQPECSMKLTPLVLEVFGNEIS
In short: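 Following 4 h attachment at 37C, VDR-bla cells (2,000 per well) received DMSO-dissolved compounds or controls. After 16 h incubation, LiveBLAzer B/G FRET substrate was added and fluorescence read 2 h later at room temperature.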

[15] = target: Vitamin D3 receptor (Homo sapiens) (UniProt P11473); assay: qHTS assay to identify small molecule antagonists of the vitamin D receptor (VDR) signaling pathway (AID 743223; active means well fitted inhibition curve with a large enough effect in the signal ratio in the repeat runs, not every such curve was filed as active; the % refers to the signal ratio; further: potency means the concentration at half of the fitted maximal effect)
In short: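 Fluorescence from LiveBLAzer B/G FRET substrate, read after 2 h at room temperature, reflects beta-lactamase reporter activity in VDR-bla cells treated 16 h at 37C with compounds and agonist 1alpha,25-dihydroxyvitamin D3 (3 nM final).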

[16] = qHTS assay to identify small molecule agonists of the vitamin D receptor (VDR) signaling pathway - cell viability counter screen (AID 743224); further: nearly all actives have a fitted effect of over 50% in size; further: potency means the concentration at half of the fitted maximal effect
In short: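 In parallel with the bla FRET readout, cytotoxicity toward VDR-bla cells after 16 h compound exposure was assessed by CellTiter-Glo, with luminescence recorded after a 30 min room-temperature incubation.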

[17] = qHTS assay for small molecule agonists of the antioxidant response element (ARE) signaling pathway (AID 743202; active means well fitted activation curve with a large enough effect in the signal ratio in the repeat runs, not every such curve was filed as active; the % refers to the signal ratio; further: potency means the concentration at half of the fitted maximal effect)
In short: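 HepG2 ARE-bla reporter line, 2,000 cells/well; 5 h preincubation 37 C/5% CO2; compound (DMSO) 16 h 37 C; B/G FRET substrate 2 h RT; fluorescence intensity.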

[18] = target: Peroxisome proliferator-activated receptor delta (Homo sapiens) (UniProt Q03181); assay: qHTS assay to identify small molecule agonists of the peroxisome proliferator-activated receptor delta (PPARd) signaling pathway (AID 743212; calls by dose curve)
Chain of Peroxisome proliferator-activated receptor delta (Homo sapiens) (Q03181 whole entry, looked up): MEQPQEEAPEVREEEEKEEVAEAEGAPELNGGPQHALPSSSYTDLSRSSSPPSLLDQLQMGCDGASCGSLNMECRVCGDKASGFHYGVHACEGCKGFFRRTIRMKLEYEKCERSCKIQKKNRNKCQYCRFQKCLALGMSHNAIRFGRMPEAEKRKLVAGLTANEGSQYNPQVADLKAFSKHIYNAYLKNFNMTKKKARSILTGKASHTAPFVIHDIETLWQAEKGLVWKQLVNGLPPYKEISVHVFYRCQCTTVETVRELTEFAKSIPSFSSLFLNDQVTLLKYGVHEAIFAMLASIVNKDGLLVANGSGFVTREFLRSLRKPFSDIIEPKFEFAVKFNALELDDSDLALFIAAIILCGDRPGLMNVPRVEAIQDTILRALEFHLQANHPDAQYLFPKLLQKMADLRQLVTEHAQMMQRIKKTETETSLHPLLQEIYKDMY
In short: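 Read-out: beta-lactamase FRET fluorescence after 2 h room-temperature incubation with LiveBLAzer B/G substrate. Cells were HEK293H carrying a UAS-bla reporter for PPARd, treated at 37 C with DMSO-dissolved compounds.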

[19] = target: Peroxisome proliferator-activated receptor delta (Homo sapiens) (UniProt Q03181); assay: qHTS assay to identify small molecule antagonists of the peroxisome proliferator-activated receptor delta (PPARd) signaling pathway (AID 743215; active means well fitted inhibition curve with a large enough effect in the signal ratio in the repeat runs, not every such curve was filed as active; the % refers to the signal ratio;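 further: cells stimulated with agonist L165041 at 300 nM final during compound exposure; series mostly up to about 62 µM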)
In short: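 Fluorescence from cleaved LiveBLAzer B/G FRET substrate (2 h, room temperature) reports PPARd-driven beta-lactamase in HEK293H UAS-bla cells. Cells had been treated 17 h at 37 C with compound plus 300 nM final L165041.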

[20] = target: Peroxisome proliferator-activated receptor gamma (Homo sapiens) (UniProt P37231); assay: qHTS assay to identify small molecule antagonists of the peroxisome proliferator-activated receptor gamma (PPARg) signaling pathway (AID 743191; calls by dose curve; further: series mostly up to about 63 µM; nearly all actives have a fitted effect of over 30% in size)
In short: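 GeneBLAzer PPARg UAS-bla HEK293H cells, 5 h post-plating, exposed to compounds 17 h at 37C. LiveBLAzer B/G FRET substrate added for 1 h at room temperature; beta-lactamase reporter read by fluorescence intensity.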

Measured: Potency

CC(=O)[C@H]1CC[C@H]2[C@@H]3CCC4=CC(=O)CC[C@]4(C)[C@H]3CC[C@]12C
inactive: [1] | [2] | [3] | [4] | [5] | [6] | [8] | [9]
active: [7] 48.7 µM

CCCCCCCCCCCCCC[N+](C)(C)Cc1ccccc1
inactive: [1] | [3] | [12] | [13] | [14]
active: [2] 69.6 µM | [10] 22.2 µM and 29.8 µM | [4] 69.6 µM | [5] 44.3 µM and 26.6 µM | [7] 22.2 µM and 21.1 µM | [11] 22.2 µM and 10.6 µM | [8] 23.7 µM | [9] 49.7 µM | [15] 44.3 µM | [16] 24.9 µM

CN1CCN2c3ccccc3Cc3ccccc3C2C1 (stereo not drawn)
inactive: [1] | [2] | [3] | [10] | [4] | [5] | [6] | [8] | [15]

CCN(CC)c1ccc2c(-c3ccc(S(=O)(=O)O)cc3S(=O)(=O)[O-])c3ccc(=[N+](CC)CC)cc-3oc2c1
active: [2] 6.31 µM
inactive: [1] | [3] | [10] | [17] | [18] | [19] | [12] | [8] | [13] | [14] | [15]

O=C1CCCCCCCCCCCCCCCO1
inactive: [1] | [2] | [3] | [10] | [4] | [5] | [7] | [18] | [11] | [19] | [12] | [13] | [9] | [16]

CCCC(=O)OC(C)(C)Cc1ccccc1
inactive: [1] | [2] | [10] | [17] | [4] | [5] | [6] | [7] | [11] | [14] | [16]

Cc1ccc(N/N=c2\c(=O)cc/c(=N\Nc3ccc(S(=O)(=O)O)cc3)c2=O)c(C)c1
inactive: [3] | [20] | [10] | [17] | [4] | [5] | [7] | [11] | [12] | [8] | [13] | [9]
active: [1] 8.63 µM

Cc1cc(-c2ccc(N=Nc3cc(S(=O)(=O)O)c4ccccc4c3N)c(C)c2)ccc1N=Nc1cc(S(=O)(=O)O)c2ccccc2c1N
active: [17] 12.3 µM
inactive: [1] | [2] | [20] | [10] | [4] | [5] | [6] | [18] | [8] | [9] | [14]

CCCCCC/C=C\CCCCCCCC(=O)O
inactive: [1] | [2] | [10] | [17] | [4] | [7] | [11] | [19] | [12] | [8] | [13] | [9] | [14] | [15] | [16]

C#C[C@]1(O)CC[C@H]2[C@@H]3[C@H](C)CC4=C(CCC(=O)C4)[C@H]3CC[C@@]21C
active: [17] 23.7 µM
inactive: [1] | [2] | [10] | [4] | [5] | [18] | [11] | [8] | [9] | [14] | [15] | [16]

CCCC[P+](C)(CCCC)CCCC
inactive: [1] | [2] | [17] | [4] | [7] | [18] | [11] | [19] | [12] | [8] | [13] | [9] | [14] | [15] | [16]
